Reference: PubChem BioAssay AID504634 (The Scripps Research Institute Molecular Screening Center, 2011)
About 280 (0.082%) of roughly 340,000 compounds were called active. The sample as a whole holds a higher share of actives than the screen did. A number with no mark means an inactive call. Rule as the data show it: active = inhibition mostly above about 23% (no sharp cut-off); inactive = mostly below about 18%.

biological target: 5-hydroxytryptamine receptor 5A (Homo sapiens) (UniProt P47898); experiment: inverse agonism at human 5-HT5A receptor – cell-based, luminescence, full-deck HTS, counter-screen for OPRM1-OPRD1 heterodimer inverse agonist project, primary screen (AID 504634); conditions: HTR5A cell line, at 9.3 µM, hits give high values;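 also: 0% = cells with DMSO and 100% = no-cell wells with DMSO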
Sequence (P47898 whole entry, looked up): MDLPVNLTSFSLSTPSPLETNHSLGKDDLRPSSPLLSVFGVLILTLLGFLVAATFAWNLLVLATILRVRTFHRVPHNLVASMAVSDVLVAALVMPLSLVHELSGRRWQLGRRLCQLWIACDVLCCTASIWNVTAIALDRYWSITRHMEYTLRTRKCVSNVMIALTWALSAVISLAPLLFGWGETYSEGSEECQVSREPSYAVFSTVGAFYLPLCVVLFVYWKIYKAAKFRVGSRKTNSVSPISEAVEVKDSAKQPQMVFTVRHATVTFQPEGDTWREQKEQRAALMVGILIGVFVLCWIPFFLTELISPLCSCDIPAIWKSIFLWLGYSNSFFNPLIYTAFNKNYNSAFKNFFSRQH

SMILES	inhibition
COC(=O)C1=C(c2cc3ccccc3s2)C[C@@H]2CC[C@H]1N2C(=O)NC(C)C	5.09%
CC(=O)OC1C2(CC3N4C(=O)C5(CO)SSC4(CC31O)C(=O)N5C)OC(C)C(C)(C)C2=O (stereo not given)	97.6% (active)
C[C@]12CCC3C(CC[C@H]4[C@H](O)[C@H](O)CC[C@]34C)C1CC[C@@H]2O (stereo not given in full)	-10.8%
COC1C(O)C(C)OC(OC2CCC3(C=O)C(CCC4C3CCC3(C)C(C5=CC(=O)OC5)CCC43O)C2)C1O (stereo not given)	-11%
c1ccc(C2NCc3ccccc3-n3cccc32)cc1 (stereo not given)	-5.59%
